# Laboratory results published in PMC8384837, “Expanding the binding specificity for RNA recognition by a PUF domain”.
# Numbering of substitutions follows the chain as printed.
# Experiments:
# Assay in all cases: yeast three-hybrid, YBZ-1, SC-Leu-His + 0.5 mM 3-AT, 4 days
# Details in all cases: tags: N-Gal4 AD-HA kept; label: inside an RPR1-promoter hybrid RNA with tandem MS2 sites; ssRNA
# PUM1 PUF domain R5-RRG = PUM1 PUF domain R5-RRG (Homo sapiens, UniProt Q14671 828-1176, C1007R;Q1011G)
# Outline: (§1)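 The interaction score is the logarithmic change in variant frequency from input to selection. It uses log2, with a pseudocount of 1 for absent variants, and frequencies came from PCR-amplified, Illumina-sequenced repeat regions. The libraries were Pumilio-1 PUF domains randomized at the three base-contacting residues per repeat, co-expressed with matching RNA elements in strain YBZ-1 (LexA–MS2 coat fusion, HIS3 reporter). Plating lasted four days on SC-Leu (input) or SC-Leu-His + 0.5 mM 3-AT (selection).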
# PUM1 PUF domain R1-RLQ = PUM1 PUF domain R1-RLQ (Homo sapiens, UniProt Q14671 828-1176, S863R;R864L)
# Outline: as §1
# PUM1 PUF domain R2-LFI = PUM1 PUF domain R2-LFI (Homo sapiens, UniProt Q14671 828-1176, N899L;Y900F;Q903I)
# Outline: as §1
# PUM1 PUF domain R4-PFG = PUM1 PUF domain R4-PFG (Homo sapiens, UniProt Q14671 828-1176, N971P;H972F;Q975G)
# Outline: as §1
# PUM1 PUF domain R4-EYR = PUM1 PUF domain R4-EYR (Homo sapiens, UniProt Q14671 828-1176, N971E;H972Y;Q975R)
# Outline: as §1
# PUM1 PUF domain R8-IYR = PUM1 PUF domain R8-IYR (Homo sapiens, UniProt Q14671 828-1176, N1122I;Q1126R)
# Outline: as §1
# PUM1 PUF domain R6-VWT = molecular target: T1, PUM1 PUF domain R6-VWT (Homo sapiens, UniProt Q14671 828-1176, N1043V;Y1044W;Q1047T)
# T1 sequence: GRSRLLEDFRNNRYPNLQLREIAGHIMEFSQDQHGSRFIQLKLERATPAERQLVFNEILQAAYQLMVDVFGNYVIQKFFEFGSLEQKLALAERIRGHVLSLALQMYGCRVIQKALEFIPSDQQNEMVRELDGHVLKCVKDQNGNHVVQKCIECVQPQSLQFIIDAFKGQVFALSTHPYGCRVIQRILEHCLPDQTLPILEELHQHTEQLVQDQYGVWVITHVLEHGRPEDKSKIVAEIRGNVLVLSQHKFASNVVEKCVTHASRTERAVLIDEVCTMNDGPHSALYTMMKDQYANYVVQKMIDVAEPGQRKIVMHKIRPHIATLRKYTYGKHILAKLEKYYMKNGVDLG
# Outline: as §1
# PUM1 PUF domain R5-SHL = PUM1 PUF domain R5-SHL (Homo sapiens, UniProt Q14671 828-1176, C1007S;R1008H;Q1011L)
# Outline: as §1
# PUM1 PUF domain R3-YYG = PUM1 PUF domain R3-YYG (Homo sapiens, UniProt Q14671 828-1176, C935Y;R936Y;Q939G)
# Outline: as §1
# PUM1 PUF domain R4-LRC = PUM1 PUF domain R4-LRC (Homo sapiens, UniProt Q14671 828-1176, N971L;H972R;Q975C)
# Outline: as §1
# PUM1 PUF domain R5-RFC = PUM1 PUF domain R5-RFC (Homo sapiens, UniProt Q14671 828-1176, C1007R;R1008F;Q1011C)
# Outline: as §1
# PUM1 PUF domain R6-RFV = molecular target: T2, PUM1 PUF domain R6-RFV (Homo sapiens, UniProt Q14671 828-1176, N1043R;Y1044F;Q1047V)
# T2 sequence: T1 sequence with V216R, W217F, T220V
# Outline: as §1
# PUM1 PUF domain R3-CNE = PUM1 PUF domain R3-CNE (Homo sapiens, UniProt Q14671 828-1176, R936N;Q939E)
# Outline: as §1
# PUM1 PUF domain R3-TQE = PUM1 PUF domain R3-TQE (Homo sapiens, UniProt Q14671 828-1176, C935T;R936Q;Q939E)
# Outline: as §1
# PUM1 PUF domain R6-IFT = molecular target: T3, PUM1 PUF domain R6-IFT (Homo sapiens, UniProt Q14671 828-1176, N1043I;Y1044F;Q1047T)
# T3 sequence: T1 sequence with V216I, W217F
# Outline: as §1
# PUM1 PUF domain R6-EWL = molecular target: T4, PUM1 PUF domain R6-EWL (Homo sapiens, UniProt Q14671 828-1176, N1043E;Y1044W;Q1047L)
# T4 sequence: T1 sequence with V216E, T220L
# Outline: as §1
# PUM1 PUF domain R7-RSC = PUM1 PUF domain R7-RSC (Homo sapiens, UniProt Q14671 828-1176, S1079R;N1080S;E1083C)
# Outline: as §1
# PUM1 PUF domain R5-RKP = PUM1 PUF domain R5-RKP (Homo sapiens, UniProt Q14671 828-1176, C1007R;R1008K;Q1011P)
# Outline: as §1
# PUM1 PUF domain R5-RCK = PUM1 PUF domain R5-RCK (Homo sapiens, UniProt Q14671 828-1176, C1007R;R1008C;Q1011K)
# Outline: as §1
# PUM1 PUF domain R5-KRH = PUM1 PUF domain R5-KRH (Homo sapiens, UniProt Q14671 828-1176, C1007K;Q1011H)
# Outline: as §1
sequence,measurement,setting,value
GGCUAGAACUAGUGGAUCCCCCGGCGCCCGGCGGCUCGAGCCCGGGUAAGUGUGAAUAGUCUGCAUGCCGCCGGGCGCCAUGCCUGCAGGUCGACUCUAGAAAACAUG,binding signal,PUM1 PUF domain R5-RRG,1.66 log2 enrichment (interaction score)
GGCUAGAACUAGUGGAUCCCCCGGCGCCCGGCGGCUCGAGCCCGGGUAAGUGUAAAUUGUCUGCAUGCCGCCGGGCGCCAUGCCUGCAGGUCGACUCUAGAAAACAUG,binding signal,PUM1 PUF domain R1-RLQ,4.94 log2 enrichment (interaction score)
GGCUAGAACUAGUGGAUCCCCCGGCGCCCGGCGGCUCGAGCCCGGGUAAGUGUAAAUCGUCUGCAUGCCGCCGGGCGCCAUGCCUGCAGGUCGACUCUAGAAAACAUG,binding signal,PUM1 PUF domain R1-RLQ,5.58 log2 enrichment (interaction score)
GGCUAGAACUAGUGGAUCCCCCGGCGCCCGGCGGCUCGAGCCCGGGUAAGUGUAAAAAGUCUGCAUGCCGCCGGGCGCCAUGCCUGCAGGUCGACUCUAGAAAACAUG,binding signal,PUM1 PUF domain R2-LFI,4.64 log2 enrichment (interaction score)
GGCUAGAACUAGUGGAUCCCCCGGCGCCCGGCGGCUCGAGCCCGGGUAAGUGUAUAUAGUCUGCAUGCCGCCGGGCGCCAUGCCUGCAGGUCGACUCUAGAAAACAUG,binding signal,PUM1 PUF domain R4-PFG,7.12 log2 enrichment (interaction score)
same,binding signal,PUM1 PUF domain R4-EYR,3.63 log2 enrichment (interaction score)
GGCUAGAACUAGUGGAUCCCCCGGCGCCCGGCGGCUCGAGCCCGGGUAAGCGUAAAUAGUCUGCAUGCCGCCGGGCGCCAUGCCUGCAGGUCGACUCUAGAAAACAUG,binding signal,PUM1 PUF domain R8-IYR,6.47 log2 enrichment (interaction score)
GGCUAGAACUAGUGGAUCCCCCGGCGCCCGGCGGCUCGAGCCCGGGUAAGUGUAAAUAGUCUGCAUGCCGCCGGGCGCCAUGCCUGCAGGUCGACUCUAGAAAACAUG,binding signal,PUM1 PUF domain R5-RRG,2.29 log2 enrichment (interaction score)
same,binding signal,PUM1 PUF domain R6-VWT,1.67 log2 enrichment (interaction score)
same,binding signal,PUM1 PUF domain R5-SHL,2.34 log2 enrichment (interaction score)
same,binding signal,PUM1 PUF domain R3-YYG,4.58 log2 enrichment (interaction score)
same,binding signal,PUM1 PUF domain R4-LRC,4.01 log2 enrichment (interaction score)
same,binding signal,PUM1 PUF domain R8-IYR,4.7 log2 enrichment (interaction score)
same,binding signal,PUM1 PUF domain R5-RFC,3.35 log2 enrichment (interaction score)
same,binding signal,PUM1 PUF domain R6-RFV,3.56 log2 enrichment (interaction score)
same,binding signal,PUM1 PUF domain R3-CNE,2.27 log2 enrichment (interaction score)
same,binding signal,PUM1 PUF domain R4-PFG,6.55 log2 enrichment (interaction score)
GGCUAGAACUAGUGGAUCCCCCGGCGCCCGGCGGCUCGAGCCCGGGUAAGUGUAAAUGGUCUGCAUGCCGCCGGGCGCCAUGCCUGCAGGUCGACUCUAGAAAACAUG,binding signal,PUM1 PUF domain R1-RLQ,2.26 log2 enrichment (interaction score)
GGCUAGAACUAGUGGAUCCCCCGGCGCCCGGCGGCUCGAGCCCGGGUAAGUGUAAGUAGUCUGCAUGCCGCCGGGCGCCAUGCCUGCAGGUCGACUCUAGAAAACAUG,binding signal,PUM1 PUF domain R3-YYG,6.37 log2 enrichment (interaction score)
same,binding signal,PUM1 PUF domain R3-CNE,3.08 log2 enrichment (interaction score)
same,binding signal,PUM1 PUF domain R3-TQE,2.29 log2 enrichment (interaction score)
GGCUAGAACUAGUGGAUCCCCCGGCGCCCGGCGGCUCGAGCCCGGGUAAGUGUACAUAGUCUGCAUGCCGCCGGGCGCCAUGCCUGCAGGUCGACUCUAGAAAACAUG,binding signal,PUM1 PUF domain R4-PFG,6.74 log2 enrichment (interaction score)
same,binding signal,PUM1 PUF domain R4-EYR,1.63 log2 enrichment (interaction score)
GGCUAGAACUAGUGGAUCCCCCGGCGCCCGGCGGCUCGAGCCCGGGUAAGUGAAAAUAGUCUGCAUGCCGCCGGGCGCCAUGCCUGCAGGUCGACUCUAGAAAACAUG,binding signal,PUM1 PUF domain R6-VWT,6.13 log2 enrichment (interaction score)
same,binding signal,PUM1 PUF domain R6-IFT,4.79 log2 enrichment (interaction score)
same,binding signal,PUM1 PUF domain R6-EWL,7.27 log2 enrichment (interaction score)
GGCUAGAACUAGUGGAUCCCCCGGCGCCCGGCGGCUCGAGCCCGGGUAAGUGUUAAUAGUCUGCAUGCCGCCGGGCGCCAUGCCUGCAGGUCGACUCUAGAAAACAUG,binding signal,PUM1 PUF domain R5-RRG,4.55 log2 enrichment (interaction score)
same,binding signal,PUM1 PUF domain R5-SHL,2.85 log2 enrichment (interaction score)
GGCUAGAACUAGUGGAUCCCCCGGCGCCCGGCGGCUCGAGCCCGGGUAAGUCUAAAUAGUCUGCAUGCCGCCGGGCGCCAUGCCUGCAGGUCGACUCUAGAAAACAUG,binding signal,PUM1 PUF domain R7-RSC,2.75 log2 enrichment (interaction score)
GGCUAGAACUAGUGGAUCCCCCGGCGCCCGGCGGCUCGAGCCCGGGUAAGUGUCAAUAGUCUGCAUGCCGCCGGGCGCCAUGCCUGCAGGUCGACUCUAGAAAACAUG,binding signal,PUM1 PUF domain R5-RKP,3.3 log2 enrichment (interaction score)
same,binding signal,PUM1 PUF domain R5-RRG,4.19 log2 enrichment (interaction score)
same,binding signal,PUM1 PUF domain R5-RCK,4.05 log2 enrichment (interaction score)
same,binding signal,PUM1 PUF domain R5-SHL,0.12 log2 enrichment (interaction score)
same,binding signal,PUM1 PUF domain R5-KRH,4.38 log2 enrichment (interaction score)
same,binding signal,PUM1 PUF domain R5-RFC,5.11 log2 enrichment (interaction score)
